Data on eight molecules can be found in PubChem BioAssay (EPA / NIEHS).

Inconclusive results are not listed. The source made the active and inactive calls. How the source made its calls, unless noted: active means hit-call score of the fitted dose curve at least 0.9, where 1 is the maximum; inactive means score below 0.9.

A short description of test [1]: ACEA_ER_80hr: ACEA Biosciences xCELLigence Real-Time Cell Analysis on Estrogen Receptor Agonism for Proliferation (AID 2282667; active means hit-call score of the fitted dose curve at least 0.9, where 1 is the maximum). To be noted: T47D proliferation, impedance (xCELLigence), 80 h. An outline of the steps:
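Real-time electrical impedance tracked growth of the human breast line T47D, with the 80 h post-dosing value used. Dosing spanned eight 1:4 steps down from a 100 uM final top concentration, run in duplicate.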

Test [2] can be described thus: APR_HepG2_CellCycleArrest_24hr: Apredica 24-hour HepG2 Assay for Cell Cycle Arrest (AID 2282905).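 Further: cell cycle arrest scored as ratio of 2N to 4N nuclear DNA content.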 As to conditions: imaging, actives raise or lower the signal. An outline of the steps: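 Cell cycle arrest is scored from nuclear DNA content measured by high-content imaging of Hoechst 33342-stained HepG2 cells following 24-hour treatment at ten concentrations up to 200 uM, with DMSO as baseline.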

Test [3] in a line: APR_HepG2_NuclearSize_24hr: Apredica 24-hour HepG2 Assay for Nuclear Size (AID 2282907). To be noted: high-content imaging, actives raise or lower the signal. The gist of the method: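 Compounds in DMSO (final 0.5%) were added to human HepG2 hepatoma cells at ten concentrations up to 200 uM for 24 hr. Fixed nuclei were stained with Hoechst 33342, and nuclear diameter was quantified from automated images.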

Test [4] in a line: APR_HepG2_CellLoss_24hr: Apredica 24-hour HepG2 Assay for Cell Loss (AID 2282908).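 On AC50: fit in both directions so a hit may be cell loss or gain.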 To be noted: high-content imaging. The gist of the method: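 Cell number is quantified by fluorescence imaging of Hoechst 33342-stained nuclei following dosing at 0.39–200 uM in 0.5% DMSO. Curves are fitted in both directions from the DMSO baseline.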
A short description of test [5]: APR_HepG2_MitoticArrest_24hr: Apredica 24-hour HepG2 Assay for Mitotic Arrest (AID 2282910). To be noted: high-content imaging, actives raise or lower the signal. The gist of the method:
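Compounds are dosed onto HepG2 cells across ten concentrations up to 200 uM for 24 hr. Cells are then fixed in 3.7% formaldehyde, permeabilised, and labelled for phospho-histone H3 and nuclei; images are scored by cell cycle analysis and fitted bidirectionally relative to DMSO.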

The nature of test [6]: APR_HepG2_MitoMembPot_24hr: Apredica 24-hour HepG2 Assay for Mitochondrial Membrane Potential (AID 2282911). As to conditions: imaging, actives raise or lower the signal. An outline of the steps: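 Cells are dosed for 24 hr across 0.39 to 200 uM with solvent held at 0.5% DMSO. They are then stained with 250 nM MitoTracker Red CMXRos for 30 min, fixed in 3.7% formaldehyde and imaged.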

Test [7] in a line: APR_HepG2_MitoMass_24hr: Apredica 24-hour HepG2 Assay for Mitochondrial Mass (AID 2282912). To be noted: high-content imaging, actives raise or lower the signal. The gist of the method: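 The liver line HepG2 was dosed in duplicate across a 0.39–200 uM series, with final DMSO held at 0.5% v/v, and harvested at 24 hr. High-content imaging measured mitochondrial dye staining.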

A short description of test [8]: APR_HepG2_CellCycleArrest_72hr: Apredica 72-hour HepG2 Assay for Cell Cycle Arrest (AID 2282914). As to conditions: high-content imaging, actives raise or lower the signal. An outline of the steps:
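Read-out is Hoechst-stained nuclear DNA content measured by automated fluorescence imaging (20x, six images per well), fitted in both directions relative to DMSO. Human HepG2 liver cells received 0.39–200 uM compound for 72 hr at 0.5% v/v DMSO.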

Test [9] in a line: APR_HepG2_CellLoss_72hr: Apredica 72-hour HepG2 Assay for Cell Loss (AID 2282915). To be noted: high-content imaging. The gist of the method: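 Cell number comes from Hoechst 33342-labelled nuclei, imaged at 20x after 3.7% formaldehyde fixation. Dosing was 0.39–200 uM, ten concentrations in duplicate, 0.5% DMSO final, for 72 h. Bidirectional fit relative to DMSO baseline.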
Test [10] is described as follows: APR_HepG2_P-H2AX_72hr: Apredica 72-hour HepG2 Assay for H2AX Phosphorylation (AID 2282916).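 Further: phospho-histone H2A.x immunostain intensity per cell marking DNA damage.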 To be noted: imaging, actives raise or lower the signal. An outline of the steps: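 Following 72 hr treatment with 0.39–200 uM compound, HepG2 cells were formaldehyde-fixed, permeabilized and stained for phospho-H2A.x; signal was measured by high-content imaging and fitted bidirectionally against DMSO controls.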

Test [11] in a line: APR_HepG2_MitoMembPot_72hr: Apredica 72-hour HepG2 Assay for Mitochondrial Membrane Potential (AID 2282917). As to conditions: imaging, actives raise or lower the signal. The gist of the method: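 Membrane potential read by MitoTracker Red CMXRos (250 nM, 30 min, pre-fixation) fluorescence imaging of HepG2 after 72 hr exposure. Ten concentrations, 0.39–200 uM, duplicate wells, 0.5% DMSO; fitted in both directions against DMSO baseline.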

Test [12] can be described thus: APR_HepG2_MitoticArrest_72hr: Apredica 72-hour HepG2 Assay for Mitotic Arrest (AID 2282918). As to conditions: high-content imaging, actives raise or lower the signal. The gist of the method:
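Read-out is phospho-histone H3 immunofluorescence with Hoechst nuclear segmentation, imaged at 20x. Human HepG2 liver cells received ten concentrations (0.39–200 uM, final DMSO 0.5% v/v) for 72 hr before fixation. Gain or loss of signal was fitted relative to DMSO.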

Test [13] can be described thus: APR_HepG2_MicrotubuleCSK_72hr: Apredica 72-hour HepG2 Assay for Microtubule CSK Stabilty (AID 2282919). To be noted: HepG2 microtubule cytoskeleton, high-content imaging, actives raise or lower the signal. The gist of the method:
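Read-out is tubulin fluorescence intensity from high-content imaging of HepG2 cells, with nuclei identified by Hoechst 33342. Treatment lasts 72 h at 0.39–200 uM, and curves are fitted bidirectionally against the DMSO negative control.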

The nature of test [14]: APR_HepG2_P-H2AX_24hr: Apredica 24-hour HepG2 Assay for H2AX Phosphorylation (AID 2282920). As to conditions: high-content imaging, actives raise or lower the signal. An outline of the steps:
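HepG2, 24 hr, cpd 0.39–200 uM (10 conc, duplicate), DMSO 0.5% v/v final. Fix 3.7% formaldehyde, Triton X-100 permeabilize, anti-phospho-H2A.x 1:200 + Hoechst 2 ug/mL. Imaged, bidirectional fit vs DMSO.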

A short description of test [15]: APR_HepG2_StressKinase_72hr: Apredica 72-hour HepG2 Assay for Stress Kinase (AID 2282921). As to conditions: HepG2 stress kinase (phospho-c-Jun) imaging, actives raise or lower the signal. An outline of the steps: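 Fluorescence intensity of Cy3-tagged anti-phospho-c-Jun antibody, quantified per cell from Hoechst-defined nuclei across six images per well, served as the read-out following 72 h exposure (0.39–200 uM, 0.5% v/v DMSO).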

A short description of test [16]: APR_HepG2_MitoMass_72hr: Apredica 72-hour HepG2 Assay for Mitochondrial Mass (AID 2282924).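 Further: MitoTracker Red CMXRos stain intensity per cell imaged as mitochondrial mass.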 To be noted: high-content imaging, actives raise or lower the signal. The gist of the method: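 HepG2, 72 hr cmpd, 10 conc 0.39–200 uM in dup, DMSO 0.5% v/v. MitoTracker Red CMXRos 250 nM 30 min pre-fix; formaldehyde 3.7% fix 30 min RT. HCS imaging, gain/loss fit vs DMSO.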

Test [17] in a line: APR_HepG2_p53Act_24hr: Apredica 24-hour HepG2 Assay for p53 Activation (AID 2282913).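 Further: p53 protein immunofluorescence averaged per cell in HepG2 with Hoechst nuclei.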 As to conditions: high-content imaging, actives raise or lower the signal. An outline of the steps: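 Human HepG2 liver cells; 24 hr cpd treatment, 0.39–200 uM, 0.5% DMSO final. Fixed in 3.7% formaldehyde, permeabilized with 0.5% Triton X-100, stained with anti-p53/Cy5 plus Hoechst 33342. Six images per well at 20x; gain or loss vs DMSO.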

Test [18] can be described thus: APR_HepG2_StressKinase_24hr: Apredica 24-hour HepG2 Assay for Stress Kinase (AID 2282922). As to conditions: HepG2 stress kinase (phospho-c-Jun) imaging, actives raise or lower the signal. An outline of the steps:
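HepG2, 24 hr dosing, 0.39–200 uM in duplicate, 0.5% DMSO; formaldehyde fix (3.7%), 0.5% Triton X-100; anti-phospho-c-Jun + Cy3 secondary, Hoechst counterstain; ArrayScan imaging; bidirectional curve fit vs DMSO baseline.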

A short description of test [19]: APR_HepG2_p53Act_72hr: Apredica 72-hour HepG2 Assay for p53 Activation (AID 2282923).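 Further: average cellular p53 protein immunofluorescence intensity in HepG2 cells.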 As to conditions: high-content imaging, actives raise or lower the signal. The gist of the method: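 HepG2 monolayers receive test compounds in duplicate at ten concentrations (0.39 through 200 uM) for 72 hr. They are then formaldehyde-fixed, antibody-labelled for p53, Hoechst-stained and imaged, with activity fitted bidirectionally versus DMSO.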

`CN1CCC[C@H]1c1cccnc1`: the result in test [1], in [2], in [3], in [4], in test [5] and in test [6] was inactive. In addition, the outcome in test [7], in [8], in test [9], in test [10], in [11] and in test [12] was inactive. Moreover, the molecule was classed as inactive in test [13], in test [14], in [15] and in test [16].

Regarding `CN(C)C=O`, the call in test [1], in test [2], in test [3], in [4], in test [5] and in test [6] was inactive. The molecule was called inactive in [7], in [17], in test [8], in test [9], in test [10] and in test [11]. The molecule was called inactive in test [12], in test [13], in test [14], in test [15], in test [18] and in test [19]. Also, the result in test [16] was inactive.

As for `CCCCCCCCOC(=O)CCCCCCCCC(=O)OCCCCCCCC`, the call in [1], in [2], in [3], in test [4], in [5] and in test [6] was inactive. Further, the molecule was classed as inactive in test [7], in [17], in test [8], in test [9], in [10] and in [11]. Also, the molecule was called inactive in test [12], in test [13], in [14], in test [15], in test [19] and in [16].

As for `c1ccc2c(c1)ccc1ccccc12`, the molecule was called inactive in [1], in test [2], in test [3], in [4], in test [5] and in test [6]. Moreover, the outcome in test [7], in [17], in test [8], in [9], in test [10] and in [11] was inactive. In addition, the outcome in [12], in test [13], in test [14], in [15], in [19] and in test [16] was inactive.

The AC50 is the concentration at which the activity in the assay is half-maximal. Take `CCCCCCCCCCCCN1CCCC1=O`: the molecule was called inactive in [1], in [6], in test [17], in [11] and in [18]. Further, the AC50 in test [2] was 53.5 µM (active); in [3], 75.3 µM (active); in test [4], 47.4 µM (active); in [5] it was 68.7 µM (active); in test [7], 51 µM (active); in test [8], 42.6 µM (active). In addition, the AC50 in test [9] was 72.4 µM (active); in test [10], 58.6 µM (active); in test [12], 62.4 µM (active); in test [13] it was 53.3 µM (active); in [14] it was 67.2 µM (active); in test [15] it was 67.5 µM (active). Also, the half-maximal activity concentration (AC50) in test [19] was 61.3 µM (active); in test [16] it was 109 µM (active).

With `Nc1cccc2c(N)cccc12`, the result in [1], in [2], in test [3], in test [6], in [7] and in test [8] was inactive. Further, the outcome in test [13] and in test [16] was inactive. Moreover, the AC50 in [4] is 51.8 µM (active); in test [5], 70.1 µM (active); in [17], 96.2 µM (active); in [9] it was 83.1 µM (active); in test [10], 36.4 µM (active); in [11] it was 17.3 µM (active). For the same molecule, the AC50 in test [12] is 77 µM (active); in [14] it was 42.9 µM (active); in test [15], 39.9 µM (active); in test [19], 67.5 µM (active).

Turning to `CC(=O)CC(C)(C)O`, the concentration at half-maximal activity (AC50) is 16.2 µM (active) in test [1]; 0.0392 µM (active) in [2]; 19.8 µM (active) in test [4]; 0.0402 µM (active) in test [5]; 8.56 µM (active) in test [7]; 0.106 µM (active) in test [17]. The half-maximal activity concentration (AC50) is 32.1 µM (active) in test [8]; 11 µM (active) in [9]; 0.032 µM (active) in [10]; 0.45 µM (active) in test [12]; 0.0173 µM (active) in test [13]; 19.8 µM (active) in test [14]. The AC50 in [19] was 0.0395 µM (active). The outcome in [3], in [6], in test [11], in test [15] and in [16] was inactive.

For `OCCC(F)(F)C(F)(F)C(F)(F)C(F)(F)C(F)(F)C(F)(F)F`, the result in test [1], in test [2], in test [3], in [4], in test [5] and in test [6] was inactive. Besides, the molecule was called inactive in test [7], in [17], in test [8], in [9], in [10] and in test [11]. The molecule was classed as inactive in test [12], in [13], in [14], in test [15], in test [18] and in [19]. Further, the result in [16] was inactive.
